Each structure is given as a SMILES string. Records with an inconclusive call do not appear. Values without a mark were called inactive. The source made the active and inactive calls. Unless noted, calls come from the whole dose curve; as a rule, active = well fitted curve in the direction sought with a large enough effect in the repeat runs; inconclusive = weak or mixed curves; inactive = no such curve, though single readings can be large; an effect the other way counts as inactive or inconclusive.

Assay [1] in a line: qHTS assay to identify small molecule agonists of the peroxisome proliferator-activated receptor delta (PPARd) signaling pathway - cell viability counter screen (AID 743211). Note: nearly all actives have a fitted effect of over 55% in size. A digest of the protocol:
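Read-out: CellTiter-Glo luminescence, 30 min RT, measured in the same wells as the beta-lactamase reporter. Cells: GeneBLAzer PPAR delta UAS-bla HEK293H, 3000 cells/well, compound exposure 17 h at 37C.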

Assay [2] concerns the target Peroxisome proliferator-activated receptor delta (Homo sapiens) (UniProt Q03181). The assay is described as follows: qHTS assay to identify small molecule agonists of the peroxisome proliferator-activated receptor delta (PPARd) signaling pathway (AID 743212; calls by dose curve). A digest of the protocol: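 Cells expressing a UAS-driven beta-lactamase reporter (PPARd-bla HEK293H) were given test compounds after a 5 h settle and kept at 37 C. Reporter activity was then measured as FRET fluorescence using LiveBLAzer B/G substrate.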

The nature of assay [3]: qHTS assay to identify small molecule antagonists of the peroxisome proliferator-activated receptor delta (PPARd) signaling pathway - cell viability counter screen (AID 743213). Note: nearly all actives have a fitted effect of over 50% in size. The essentials: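 In this counter screen, HEK293H cells carrying a UAS-beta-lactamase reporter are co-treated with test compounds and 300 nM L165041 (final) for 17 h at 37 C; cell viability is quantified by CellTiter-Glo luminescence.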

In assay [4] the target is Peroxisome proliferator-activated receptor delta (Homo sapiens) (UniProt Q03181). The assay is described as follows: qHTS assay to identify small molecule antagonists of the peroxisome proliferator-activated receptor delta (PPARd) signaling pathway (AID 743215; active = well fitted inhibition curve with a large enough effect in the signal ratio in the repeat runs, not every such curve was filed as active; the % refers to the signal ratio;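 note: cells stimulated with agonist L165041 at 300 nM final during compound exposure; series mostly up to about 62 µM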). A digest of the protocol:
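HEK293H GeneBLAzer PPARd UAS-bla reporter cells; cpd + L165041 300 nM final, 17 h 37 C; LiveBLAzer B/G FRET substrate 2 h RT; fluorescence intensity read-out. Antagonist mode.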

The target of assay [5] is Bile acid receptor (Homo sapiens) (UniProt Q96RI1). The assay is described as follows: qHTS assay to identify small molecule antagonists of the farnesoid-X-receptor (FXR) signaling pathway (AID 743217; active = well fitted inhibition curve with a large enough effect in the signal ratio in the repeat runs, not every such curve was filed as active; the % refers to the signal ratio). A digest of the protocol:
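Read-out: beta-lactamase FRET fluorescence (LiveBLAzer B/G substrate, 2 h, room temperature) in GeneBLAzer FXR-UAS-bla HEK 293T cells. Compounds were co-dosed with 50 uM chenodeoxycholic acid (final) and incubated 16 h at 37 °C.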

A short description of assay [6]: qHTS assay to identify small molecule agonists of the farnesoid-X-receptor (FXR) signaling pathway - cell viability counter screen (AID 743218). Note: nearly all actives have a fitted effect of over 45% in size. Note: potency is the fitted concentration of half-maximal effect. The essentials: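 Luminescence from CellTiter-Glo, read after 30 min at RT, reports viability of GeneBLAzer FXR-UAS-bla HEK 293T cells treated 16 h with compounds in the wells used for the beta-lactamase reporter.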
A general note: Quantitative high-throughput screening tests each substance at several concentrations.

The target of assay [7] is Bile acid receptor (Homo sapiens) (UniProt Q96RI1). The assay is described as follows: qHTS assay to identify small molecule agonists of the farnesoid-X-receptor (FXR) signaling pathway (AID 743220; active = well fitted activation curve with a large enough effect in the signal ratio in the repeat runs, not every such curve was filed as active; the % refers to the signal ratio). A digest of the protocol:
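FXR-UAS-bla HEK 293T cells carrying a UAS-driven beta-lactamase reporter were plated for 5 h at 37C/5% CO2, then exposed to DMSO-dissolved Tox21 10K compounds for 16 h at 37C. A LiveBLAzer B/G FRET substrate was loaded for 2 h at room temperature before fluorescence reading.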

Assay [8] in a line: qHTS assay to identify small molecule antagonists of the farnesoid-X-receptor (FXR) signaling pathway - cell viability counter screen (AID 743221; active = well fitted cell-killing curve with a large enough effect in the repeat runs, not every such curve was filed as active; note: nearly all actives have a fitted effect of over 50% in size). A digest of the protocol: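 HEK 293T FXR-bla cells, 5 h pre-incubation; compound + CDCA 50 uM final, 16 h, 37 C; beta-lactamase FRET read first, then CellTiter-Glo luminescence, 30 min RT.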
The target in assay [9] is Vitamin D3 receptor (Homo sapiens) (UniProt P11473). The assay is described as follows: qHTS assay to identify small molecule agonists of the vitamin D receptor (VDR) signaling pathway (AID 743222; calls by dose curve). The essentials:
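Beta-lactamase reporter readout (LiveBLAzer B/G FRET, 2 h RT) in VDR-bla cells after 16 h compound treatment at 37C, 5% CO2; cells pre-incubated 4 h before pin transfer of DMSO solutions.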

For assay [10] the target is unchanged. The experiment in a line: qHTS assay to identify small molecule antagonists of the vitamin D receptor (VDR) signaling pathway (AID 743223; active = well fitted inhibition curve with a large enough effect in the signal ratio in the repeat runs, not every such curve was filed as active; the % refers to the signal ratio). A digest of the protocol:
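Beta-lactamase reporter read-out: FRET substrate fluorescence after 2 h at room temperature, following 16 h exposure of VDR-bla cells to test compound plus 3 nM (final) 1alpha,25-dihydroxyvitamin D3 agonist at 37C.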

Sequence of Vitamin D3 receptor (Homo sapiens) (P11473 whole entry, looked up): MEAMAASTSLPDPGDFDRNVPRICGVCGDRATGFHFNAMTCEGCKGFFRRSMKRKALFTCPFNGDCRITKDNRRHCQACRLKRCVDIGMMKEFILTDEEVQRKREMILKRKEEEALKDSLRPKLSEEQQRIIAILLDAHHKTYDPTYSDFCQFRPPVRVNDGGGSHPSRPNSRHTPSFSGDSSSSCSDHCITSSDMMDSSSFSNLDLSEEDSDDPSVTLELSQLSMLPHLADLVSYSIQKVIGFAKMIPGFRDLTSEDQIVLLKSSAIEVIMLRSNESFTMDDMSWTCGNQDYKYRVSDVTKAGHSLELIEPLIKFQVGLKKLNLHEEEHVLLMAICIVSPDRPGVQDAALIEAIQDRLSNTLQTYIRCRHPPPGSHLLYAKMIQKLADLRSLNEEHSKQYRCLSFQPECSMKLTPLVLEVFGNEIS
Sequence of Peroxisome proliferator-activated receptor delta (Homo sapiens) (Q03181 whole entry, looked up): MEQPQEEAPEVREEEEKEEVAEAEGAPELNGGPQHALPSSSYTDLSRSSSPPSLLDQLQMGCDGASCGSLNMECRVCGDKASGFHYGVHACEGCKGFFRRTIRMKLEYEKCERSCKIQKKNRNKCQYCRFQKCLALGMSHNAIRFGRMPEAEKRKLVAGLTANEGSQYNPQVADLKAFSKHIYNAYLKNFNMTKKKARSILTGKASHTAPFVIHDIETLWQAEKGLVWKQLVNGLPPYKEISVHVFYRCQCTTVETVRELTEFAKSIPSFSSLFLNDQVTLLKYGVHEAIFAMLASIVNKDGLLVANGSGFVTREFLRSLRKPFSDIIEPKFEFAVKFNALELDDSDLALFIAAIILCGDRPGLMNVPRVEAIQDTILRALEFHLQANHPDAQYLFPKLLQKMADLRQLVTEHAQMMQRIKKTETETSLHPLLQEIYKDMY
Sequence of Bile acid receptor (Homo sapiens) (Q96RI1 whole entry, looked up): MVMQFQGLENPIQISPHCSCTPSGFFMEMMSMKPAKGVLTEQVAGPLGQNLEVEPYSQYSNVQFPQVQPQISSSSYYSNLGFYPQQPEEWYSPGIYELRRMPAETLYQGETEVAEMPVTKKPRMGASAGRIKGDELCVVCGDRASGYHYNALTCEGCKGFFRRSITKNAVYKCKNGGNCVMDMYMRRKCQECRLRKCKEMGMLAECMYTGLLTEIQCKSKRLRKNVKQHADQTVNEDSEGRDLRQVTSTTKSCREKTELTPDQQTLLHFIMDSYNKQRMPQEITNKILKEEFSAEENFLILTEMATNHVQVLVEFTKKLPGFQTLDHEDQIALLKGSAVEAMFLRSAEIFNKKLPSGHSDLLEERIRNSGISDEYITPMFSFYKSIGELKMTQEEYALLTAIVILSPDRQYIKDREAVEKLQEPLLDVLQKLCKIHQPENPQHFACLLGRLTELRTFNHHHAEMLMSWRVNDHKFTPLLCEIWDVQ

Consider `CCCC/C=C/C=C\C=O`, for which the compound was called inactive in assay [1], in assay [2], in assay [3], in assay [4], in [8] and in assay [9]. The compound was classed as inactive in assay [10]. The Potency result in assay [5], in assay [6] and in [7] was “inactive” each time.

With `O=C1c2ccccc2C(=O)N1CCl`, the result in assay [1], in assay [2], in assay [3], in assay [4], in assay [8] and in assay [9] was inactive. The Potency result in assay [5] and in [7] was “inactive” each time.

`N[C@@H](COP(=O)(O)O)C(=O)O`: the outcome in [1], in assay [2], in [3], in [4], in assay [8] and in assay [9] was inactive. Also, the Potency entry in assay [5] and in assay [7] was “inactive” each time.

As for `CC(C)=CCOC(=O)c1ccccc1`, the compound was called inactive in assay [1], in assay [2], in assay [3], in assay [4] and in [8]. In addition, the Potency result in assay [6] is “inactive”.

Consider `CC(C)C(=O)OCCc1ccccc1`, for which the result in assay [1], in [2], in assay [3], in [4], in assay [8] and in assay [9] was inactive. For the same compound, the call in [10] was inactive. Further, the Potency entry in [5], in assay [6] and in assay [7] was “inactive” each time.

As to `CNC(=O)[C@H]1O[C@@H](n2cnc3c(NCc4cc(Cl)ccc4OCc4cc(C)no4)ncnc32)[C@H](O)[C@@H]1N`, the result in assay [1], in assay [2], in assay [3], in [4], in assay [8] and in assay [9] was inactive. Further, in assay [10], the compound was called inactive. The Potency entry in assay [5], in [6] and in assay [7] was “inactive” throughout.

With `CC(C)(C)OC(=O)c1ccc(O)cc1`, the call in [1], in assay [2], in [3], in [4], in [8] and in assay [9] was inactive. Moreover, the Potency result in assay [5] and in [7] was “inactive” in each case.

Regarding `CO[C@@H]1[C@@H](OC(N)=O)[C@@H](O)[C@H](Oc2ccc3c(O)c(NC(=O)c4ccc(O)c(CC=C(C)C)c4)c(=O)oc3c2C)OC1(C)C`, the call in assay [1], in assay [2], in [3], in [4], in [8] and in assay [9] was inactive. For the same compound, in assay [10], the compound was called inactive. Also, the Potency result in [5], in assay [6] and in assay [7] was “inactive” in each case.

`CC(=O)CCCCn1c(=O)c2c(ncn2C)n(C)c1=O`: the compound was classed as inactive in [1], in assay [2], in assay [3], in assay [4] and in [8]. For the same compound, the Potency result in assay [6] was “inactive”.

Regarding `COc1nccnc1NS(=O)(=O)c1ccc(N)cc1`, the result in [1], in assay [2], in assay [3], in assay [4], in assay [8] and in [9] was inactive. Besides, in assay [10], the outcome was inactive. The Potency entry in [5] and in assay [7] was “inactive” in each case.

With `CN(C)c1ccc(C=O)cc1`, the result in [1], in [2], in assay [3], in assay [4], in [8] and in [9] was inactive. Moreover, the Potency result in assay [5], in assay [6] and in assay [7] was “inactive” throughout.

As for `CCCCOCCOC(=O)COc1nc(Cl)c(Cl)cc1Cl`, the compound was classed as inactive in [1], in assay [2], in assay [3], in assay [4], in assay [8] and in assay [9]. Moreover, the Potency entry in [5], in assay [6] and in assay [7] was “inactive” in each case.

Turning to `COCCOCCOCCOCCO`, the compound was classed as inactive in assay [1], in [2], in [3], in assay [4] and in assay [8]. Also, the Potency result in assay [5], in assay [6] and in assay [7] was “inactive” in each case.

Consider `NCCS`, for which the result in [1], in assay [2], in assay [3], in assay [4], in [8] and in [10] was inactive. The Potency entry in assay [5] and in [6] was “inactive” throughout.

On to `CCC(C=O)CC`, for which the compound was called inactive in assay [1], in [2], in [3], in [4], in assay [8] and in [9]. In assay [10], the outcome was inactive. The Potency entry in assay [5], in [6] and in assay [7] was “inactive” each time.

`O=C(CS(=O)Cc1ccco1)NC/C=C\COc1cc(CN2CCCCC2)ccn1` (stereo not given): the compound was classed as inactive in assay [1], in assay [2], in [3], in assay [4], in assay [8] and in [9]. Also, in assay [10], the compound was classed as inactive. The Potency result in assay [5], in assay [6] and in [7] was “inactive” throughout.

In the case of `CCOc1cc(NC(C)=O)ccc1C(=O)OC`, the outcome in assay [1], in assay [2], in [3], in assay [4] and in assay [8] was inactive. Besides, the Potency result in assay [5] and in [7] was “inactive” in each case.

As for `OC[C@H](Cc1cccc(O)c1)[C@H](CO)Cc1cccc(O)c1`, the compound was classed as inactive in assay [1], in assay [2], in assay [3], in assay [4], in [8] and in assay [9]. Also, in assay [10], the result was inactive. The Potency result in [5], in assay [6] and in assay [7] was “inactive” each time.

Take `C=C(C)C(=O)OCC(C)(C)COC(=O)C(=C)C`: the outcome in [1], in assay [2], in assay [3], in assay [4] and in assay [8] was inactive. Besides, in assay [6], the Potency result is “inactive”.

In the case of `OCCCCC(O)CO` (stereo not given), the result in [1], in assay [2], in assay [3], in assay [4], in [8] and in [9] was inactive. The compound was classed as inactive in [10]. For the same compound, the Potency result in assay [5], in assay [6] and in assay [7] was “inactive” throughout.

Turning to `COc1ccc(Br)c(C)c1`, the compound was called inactive in [1], in assay [2], in assay [3], in assay [4] and in [8]. The Potency result in assay [5], in assay [6] and in [7] was “inactive” in each case.

As to `CCCC(=O)C(C)=O`, the outcome in assay [1], in [2], in assay [3], in assay [4], in [8] and in assay [9] was inactive. For the same compound, the Potency result in assay [5], in [6] and in assay [7] was “inactive” throughout.

Take `CCCCCCCCOS(=O)(=O)O`: the result in [1], in [2], in assay [3], in [4] and in assay [8] was inactive. The Potency entry in assay [5], in assay [6] and in [7] was “inactive” throughout.

Take `c1ccc2c(c1)ccc1c3ccccc3ccc21`: the result in assay [1], in assay [2], in assay [3], in assay [4], in assay [8] and in [9] was inactive. The result in [10] was inactive. Besides, the Potency result in assay [5], in [6] and in assay [7] was “inactive” in each case.

As for `C#CC(C)N(C)C(=O)Nc1ccc(Cl)cc1` (stereo not given), the compound was called inactive in [1], in [2], in assay [3], in [4], in assay [8] and in [9]. For the same compound, the Potency entry in assay [5] and in assay [7] was “inactive” each time. Also, in assay [6], the Potency was 436 nM (active).

Consider `CC(=O)c1sc(C)nc1C`, for which the outcome in assay [1], in assay [2], in [3], in [4], in assay [8] and in assay [9] was inactive. The call in assay [10] was inactive. Moreover, the Potency result in assay [5] and in [7] was “inactive” throughout.

The values above are taken from PubChem BioAssay (Tox21).
